The text below walks through data of ChEMBL document CHEMBL4296182, “CO-ADD screening of NIH NCI Diversity Set V”.

In one assay the test system is Staphylococcus aureus. The experiment in a line: Antibacterial activity against Staphylococcus aureus MRSA ATCC 43300 (CO-ADD:GP_020); MIC in CAMBH media using NBS plates, by Resazurin F(560/590). The following applies: Concentration 20 uM, ASSAY_TEST Inhibition of Bacterial Growth, detection method Resazurin, Fluorescence (ex560/em590), MEDIA CAMHB, plate type 384well, CORNING #3640, time 18 hr. The class given is functional. A general note: The colour change of resazurin is a common sign of viable cells or microbes.

The next assay concerns Acinetobacter baumannii. As to the kind of experiment: Antibacterial activity against Acinetobacter baumannii ATCC 19606 (CO-ADD:GN_034); MIC in CAMBH media using NBS plates, by Resazurin F(560/590). The following applies: Concentration 20 uM, ASSAY_TEST Inhibition of Bacterial Growth, detection method Resazurin, Fluorescence (ex560/em590), MEDIA CAMHB, plate type 384well, CORNING #3640, time 18 hr. Type of assay: functional.

For a further assay, the system named is Escherichia coli. As to the kind of experiment: Antibacterial activity against Escherichia coli ATCC 25922 (CO-ADD:GN_001); MIC in CAMBH media using NBS plates, by Resazurin F(560/590). Type of assay: functional. The following applies: Concentration 20 uM, ASSAY_TEST Inhibition of Bacterial Growth, detection method Resazurin, Fluorescence (ex560/em590), MEDIA CAMHB, plate type 384well, CORNING #3640, time 18 hr.

Another assay concerns Klebsiella pneumoniae. The following applies: Concentration 20 uM; ASSAY_TEST Inhibition of Bacterial Growth; detection method Absorption (OD600); MEDIA CAMHB; plate type 384well; NBS; CORNING #3640; time 18 hr.
A further assay has as its system Candida albicans. As to conditions: 20 µM.
The subject of the next assay is Cryptococcus neoformans. As to conditions: Concentration 20 uM; ASSAY_TEST Inhibition of Fungal Growth; detection method Resazurin; Absorption (OD600-OD570); plate type 384well; NBS; CORNING #3640.

For part of these data: Measured potencies and affinities stand elsewhere.

Consider `CCCCNC(=O)Nc1ccccc1CC`, for which the Inhibition (as a rule, the relative decrease from the control value, in per cent) in the assay on Staphylococcus aureus was 14.67%; in the assay on Acinetobacter baumannii, 10.42%; with Escherichia coli it was 0.25%; in the assay on Klebsiella pneumoniae, 11.35%; in the assay with Candida albicans, 3.55%; in the assay on Cryptococcus neoformans, -6.96%.
As for `O=C(Nc1ccc(Nc2ccncc2)cc1)c1ccc([N+](=O)[O-])cc1`, the Inhibition in the assay on Staphylococcus aureus is -5.06%; in the assay with Acinetobacter baumannii it was 12.27%; in the assay on Escherichia coli, 7.64%; in the assay on Klebsiella pneumoniae it was 10.28%; with Candida albicans, 3.08%; in the assay with Cryptococcus neoformans it was -7.15%.
With `O=C(Nc1cccc(Cl)c1)Nc1nccs1`, the Inhibition is 1.33% in the assay on Staphylococcus aureus; -6.03% in the assay with Acinetobacter baumannii; 8.66% in the assay on Escherichia coli; 7.36% in the assay on Klebsiella pneumoniae; 3.47% in the assay with Candida albicans; -22.98% in the assay on Cryptococcus neoformans.
Take `CN(CC(=O)O)Cc1oc(CO)cc(=O)c1O`: the Inhibition is 10.58% with Staphylococcus aureus; -10.6% with Acinetobacter baumannii; 6.09% in the assay on Escherichia coli; 19.22% with Klebsiella pneumoniae; 0.31% with Candida albicans; -9.52% in the assay with Cryptococcus neoformans.
For `CCOC(=O)CC(=O)NC(C)(C)CCCCC(C)(C)NC(=O)CC(=O)OCC`, the Inhibition in the assay on Staphylococcus aureus is -5.26%; in the assay on Acinetobacter baumannii, -12.04%; in the assay on Escherichia coli, 17.83%; in the assay on Klebsiella pneumoniae, 13.05%; in the assay with Candida albicans it was -0.86%; with Cryptococcus neoformans, -4.13%.
For `NC(=O)c1ccc(Oc2ccc(C(N)=O)cc2)cc1`, the Inhibition with Staphylococcus aureus is 7.05%; in the assay on Acinetobacter baumannii, 9.37%; in the assay on Escherichia coli it was 0.31%; in the assay on Klebsiella pneumoniae it was 15.83%; in the assay with Candida albicans, -0.45%; in the assay with Cryptococcus neoformans, -7.62%.
Consider `Cc1cc(=O)n2c3c(c4c(cc13)c(CN(C)C)cc(=O)n4C)OC2.Cl`, for which the Inhibition in the assay with Staphylococcus aureus was -3.31%; with Acinetobacter baumannii, 19.85%; with Escherichia coli it was 6.04%; with Klebsiella pneumoniae it was 7.61%; in the assay on Candida albicans it was -0.27%; in the assay with Cryptococcus neoformans, -11%.
Regarding `CC(=O)OC1CCC2(C)C(=CCC3C2CCC2(C)C3CC3OC4(CCC(C)CN4)C(C)C32)C1` (stereo not given), the Inhibition in the assay on Staphylococcus aureus was -5.01%; in the assay on Acinetobacter baumannii, -6.15%; in the assay with Escherichia coli, 18.44%; with Klebsiella pneumoniae, 9.38%; with Candida albicans, 6.33%; with Cryptococcus neoformans it was 14.75%.
For the molecule `COc1ccc(OC)c(NC(=O)c2cc3oc4ccccc4c3cc2O)c1`, the Inhibition is 13.76% in the assay with Staphylococcus aureus; 8.19% in the assay with Acinetobacter baumannii; 5.92% with Escherichia coli; 9.42% in the assay with Klebsiella pneumoniae; -3.33% in the assay on Candida albicans; -0.7% with Cryptococcus neoformans.
In the case of `O=C(Cn1ccc(=O)[nH]c1=O)Nc1nccs1`, the Inhibition is 4.05% with Staphylococcus aureus; -8.5% in the assay with Acinetobacter baumannii; 10.86% with Escherichia coli; 12.12% with Klebsiella pneumoniae; 0.84% with Candida albicans; -10.28% in the assay with Cryptococcus neoformans.
For the molecule `CC(O)(c1ccccc1)C(c1ccccc1)C1CCCCN1` (stereo not given), the Inhibition with Staphylococcus aureus was 9.45%; in the assay on Acinetobacter baumannii, 13.67%; in the assay with Escherichia coli it was -4.2%; in the assay on Klebsiella pneumoniae, 13.38%; with Candida albicans it was 7.26%; in the assay on Cryptococcus neoformans it was -3.74%.
For the molecule `Cc1cc(=O)oc2cc(OS(C)(=O)=O)ccc12`, the Inhibition with Staphylococcus aureus is -6.24%; in the assay on Acinetobacter baumannii, -3.66%; with Escherichia coli, 13.01%; in the assay on Klebsiella pneumoniae it was 7.19%; with Candida albicans, 0.46%; with Cryptococcus neoformans, -11.39%.
Regarding `O=[N+]([O-])c1cccc(/C=C/c2ccccn2)c1`, the Inhibition with Staphylococcus aureus is 0.18%; in the assay with Acinetobacter baumannii, -2.22%; in the assay with Escherichia coli, 10.58%; in the assay on Klebsiella pneumoniae, 8.63%; with Candida albicans, 0.08%; in the assay on Cryptococcus neoformans, -13.12%.
Turning to `CCCCn1ccnc1C`, the Inhibition in the assay with Staphylococcus aureus was -0.22%; in the assay on Acinetobacter baumannii it was -5.26%; with Escherichia coli, 4.7%; in the assay with Klebsiella pneumoniae it was 8.98%; in the assay on Candida albicans it was 0.01%; in the assay on Cryptococcus neoformans, -3.23%.
In the case of `O=C1COc2cccnc2N1`, the Inhibition was 8.1% in the assay with Staphylococcus aureus; -14.05% in the assay with Acinetobacter baumannii; 0.48% in the assay on Escherichia coli; 27.65% in the assay on Klebsiella pneumoniae; 4.29% in the assay on Candida albicans; -2.63% in the assay with Cryptococcus neoformans.
Take `OC(COc1ccccc1)CN1CCN(c2ccccc2)CC1` (stereo not given): the Inhibition was 6.47% in the assay with Staphylococcus aureus; -11.62% with Acinetobacter baumannii; 3.6% with Escherichia coli; 14.06% with Klebsiella pneumoniae; 0.81% with Candida albicans; -11.95% in the assay on Cryptococcus neoformans.
In the case of `Cn1c(=O)c2c(nc(Cc3ccccc3)n2C)n(C)c1=O`, the Inhibition in the assay with Staphylococcus aureus was 3.97%; in the assay with Acinetobacter baumannii, 12.97%; with Escherichia coli, -5.53%; with Klebsiella pneumoniae it was 15.33%; with Candida albicans, 4.11%; in the assay with Cryptococcus neoformans it was -7.23%.
`C#CCSc1nc(-c2ccco2)n[nH]1`: the Inhibition in the assay on Staphylococcus aureus is 6.25%; in the assay on Acinetobacter baumannii it was 16.42%; in the assay with Escherichia coli, -3.2%; in the assay on Klebsiella pneumoniae it was 9.41%; in the assay on Candida albicans, 3.4%; in the assay on Cryptococcus neoformans, -6.15%.
In the case of `NC1=NC(Nc2ccccc2)=NC(c2ccccc2)N1` (stereo not given), the Inhibition in the assay on Staphylococcus aureus is 10.62%; in the assay on Acinetobacter baumannii, 4%; in the assay on Escherichia coli, 5.99%; with Klebsiella pneumoniae, 5.54%; in the assay with Candida albicans it was 6.21%; with Cryptococcus neoformans it was -14.92%.
Turning to `Cn1c(C(=O)c2ccncc2)cc2ccccc21`, the Inhibition with Staphylococcus aureus is 10.4%; in the assay with Acinetobacter baumannii, 13.49%; in the assay with Escherichia coli, 0.36%; in the assay on Klebsiella pneumoniae, 4.66%; in the assay on Candida albicans it was 5.59%; with Cryptococcus neoformans it was -4.68%.
In the case of `CSc1nc(O)nnc1Sc1ccccc1`, the Inhibition is -5.45% in the assay with Staphylococcus aureus; -15.47% in the assay with Acinetobacter baumannii; 6.74% in the assay on Escherichia coli; 7.57% with Klebsiella pneumoniae; 13.4% in the assay with Candida albicans; -16.19% in the assay on Cryptococcus neoformans.
`CCCCOc1ccc(NC(=O)Nc2nnc(C)s2)cc1`: the Inhibition in the assay with Staphylococcus aureus was 12.15%; in the assay on Acinetobacter baumannii it was 11.82%; in the assay on Escherichia coli, 5.52%; with Klebsiella pneumoniae, 16.37%; in the assay with Candida albicans, -3.65%; with Cryptococcus neoformans, -3.97%.
For the molecule `COc1ccc2[nH]c(-c3ccccc3)cc2c1`, the Inhibition is 9.9% in the assay with Staphylococcus aureus; 3.58% with Acinetobacter baumannii; 0.95% with Escherichia coli; 16.65% in the assay on Klebsiella pneumoniae; 6.65% in the assay with Candida albicans; -9.39% in the assay with Cryptococcus neoformans.
`O=C(Oc1ccccc1)c1cccc2cccc(C(=O)Oc3ccccc3)c12`: the Inhibition with Staphylococcus aureus is 17.84%; with Acinetobacter baumannii, 0.5%; in the assay on Escherichia coli, -0.78%; in the assay with Klebsiella pneumoniae, 14.06%; in the assay with Candida albicans, 7.13%; in the assay on Cryptococcus neoformans, -3.03%.
In the case of `CSc1cccc(NC(=O)N2CCN(C)CC2)c1`, the Inhibition is 0.63% with Staphylococcus aureus; -10.8% in the assay with Acinetobacter baumannii; 6.03% in the assay with Escherichia coli; 6.8% in the assay on Klebsiella pneumoniae; 3.78% in the assay on Candida albicans; -18.46% in the assay on Cryptococcus neoformans.
